According to paper PMC11062922 (Nature Chemical Biology, 2023):
Where two headings read alike, the source gives them in different places.

Columns and labels:
GAK = details: read-out: apparent Kd, n = 1
IKBKE = details: read-out: apparent Kd; compound concentrations:100 nM and 1000 nM (sheet 'Lestaurtinib' of Supplementary Table 1),run:Lestaurtinib_02339_R1,Plate:MR001; n = 1

## Lestaurtinib
GAK; compound concentrations:100 nM and 1000 nM (sheet 'Lestaurtinib' of Supplementary Table 1),run:Lestaurtinib_02577_R3,Plate:MR016
  potency estimated from few doses: 574 nM
GAK; compound concentrations:100 nM and 1000 nM (sheet 'Lestaurtinib' of Supplementary Table 1),run:Lestaurtinib_02584_R1,Plate:MR017
  potency estimated from few doses: 641 nM
GAK; compound concentrations:100 nM and 1000 nM (sheet 'Lestaurtinib' of Supplementary Table 1),run:Lestaurtinib_02584_R2,Plate:MR017
  potency estimated from few doses: 628 nM
GAK; compound concentrations:100 nM and 1000 nM (sheet 'Lestaurtinib' of Supplementary Table 1),run:Lestaurtinib_02601_R1,Plate:MR018
  potency estimated from few doses: 786 nM
GAK; compound concentrations:100 nM and 1000 nM (sheet 'Lestaurtinib' of Supplementary Table 1),run:Lestaurtinib_02601_R2,Plate:MR018
  potency estimated from few doses: 761 nM
GAK; compound concentrations:100 nM and 1000 nM (sheet 'Lestaurtinib' of Supplementary Table 1),run:Lestaurtinib_02601_R3,Plate:MR018
  potency estimated from few doses: 56 nM
GAK; compound concentrations:100 nM and 1000 nM (sheet 'Lestaurtinib' of Supplementary Table 1),run:Lestaurtinib_02606_R1,Plate:MR019
  potency estimated from few doses: 646 nM
GAK; compound concentrations:100 nM and 1000 nM (sheet 'Lestaurtinib' of Supplementary Table 1),run:Lestaurtinib_02606_R2,Plate:MR019
  potency estimated from few doses: 729 nM
GAK; compound concentrations:100 nM and 1000 nM (sheet 'Lestaurtinib' of Supplementary Table 1),run:Lestaurtinib_02624_R1,Plate:MR020
  potency estimated from few doses: 818 nM
GAK; compound concentrations:100 nM and 1000 nM (sheet 'Lestaurtinib' of Supplementary Table 1),run:Lestaurtinib_02624_R2,Plate:MR020
  potency estimated from few doses: 627 nM
GAK; compound concentrations:100 nM and 1000 nM (sheet 'Lestaurtinib' of Supplementary Table 1),run:Lestaurtinib_02624_R3,Plate:MR020
  potency estimated from few doses: 770 nM
GAK; compound concentrations:100 nM and 1000 nM (sheet 'Lestaurtinib' of Supplementary Table 1),run:Lestaurtinib_02724_R1,Plate:MR021
  potency estimated from few doses: 577 nM
GAK; compound concentrations:100 nM and 1000 nM (sheet 'Lestaurtinib' of Supplementary Table 1),run:Lestaurtinib_02724_R2,Plate:MR021
  potency estimated from few doses: 628 nM
GAK; compound concentrations:100 nM and 1000 nM (sheet 'Lestaurtinib' of Supplementary Table 1),run:Lestaurtinib_02748_R1,Plate:MR024
  potency estimated from few doses: 455 nM
GAK; compound concentrations:100 nM and 1000 nM (sheet 'Lestaurtinib' of Supplementary Table 1),run:Lestaurtinib_02748_R2,Plate:MR024
  potency estimated from few doses: 649 nM
GAK; compound concentrations:100 nM and 1000 nM (sheet 'Lestaurtinib' of Supplementary Table 1),run:Lestaurtinib_02748_R3,Plate:MR024
  potency estimated from few doses: 731 nM
GAK; compound concentrations:100 nM and 1000 nM (sheet 'Lestaurtinib' of Supplementary Table 1),run:Lestaurtinib_02752_R2,Plate:MR025
  potency estimated from few doses: 637 nM
GAK; compound concentrations:100 nM and 1000 nM (sheet 'Lestaurtinib' of Supplementary Table 1),run:Lestaurtinib_02752_R3,Plate:MR025
  potency estimated from few doses: 696 nM
GAK; compound concentrations:100 nM and 1000 nM (sheet 'Lestaurtinib' of Supplementary Table 1),run:Lestaurtinib_02766_R1,Plate:MR027
  potency estimated from few doses: 591 nM
GAK; compound concentrations:100 nM and 1000 nM (sheet 'Lestaurtinib' of Supplementary Table 1),run:Lestaurtinib_02766_R2,Plate:MR027
  potency estimated from few doses: 36.2 nM
GAK; compound concentrations:100 nM and 1000 nM (sheet 'Lestaurtinib' of Supplementary Table 1),run:Lestaurtinib_02766_R3,Plate:MR027
  potency estimated from few doses: 762 nM
GAK; compound concentrations:100 nM and 1000 nM (sheet 'Lestaurtinib' of Supplementary Table 1),run:Lestaurtinib_02768_R1,Plate:MR028
  potency estimated from few doses: 728 nM
GAK; compound concentrations:100 nM and 1000 nM (sheet 'Lestaurtinib' of Supplementary Table 1),run:Lestaurtinib_02768_R2,Plate:MR028
  potency estimated from few doses: 752 nM
GAK; compound concentrations:100 nM and 1000 nM (sheet 'Lestaurtinib' of Supplementary Table 1),run:Lestaurtinib_02795_R1,Plate:MR022
  potency estimated from few doses: 828 nM
GAK; compound concentrations:100 nM and 1000 nM (sheet 'Lestaurtinib' of Supplementary Table 1),run:Lestaurtinib_02802_R1,Plate:MR029
  potency estimated from few doses: 614 nM
GAK; compound concentrations:100 nM and 1000 nM (sheet 'Lestaurtinib' of Supplementary Table 1),run:Lestaurtinib_02802_R2,Plate:MR029
  potency estimated from few doses: 635 nM
GAK; compound concentrations:100 nM and 1000 nM (sheet 'Lestaurtinib' of Supplementary Table 1),run:Lestaurtinib_02896_R2,Plate:MR030
  potency estimated from few doses: 687 nM
GAK; compound concentrations:100 nM and 1000 nM (sheet 'Lestaurtinib' of Supplementary Table 1),run:Lestaurtinib_02896_R3,Plate:MR030
  potency estimated from few doses: 634 nM
GAK; compound concentrations:100 nM and 1000 nM (sheet 'Lestaurtinib' of Supplementary Table 1),run:Lestaurtinib_03172_R1,Plate:MR031
  potency estimated from few doses: 665 nM
GAK; compound concentrations:100 nM and 1000 nM (sheet 'Lestaurtinib' of Supplementary Table 1),run:Lestaurtinib_03172_R2,Plate:MR031
  potency estimated from few doses: 786 nM
GAK; compound concentrations:100 nM and 1000 nM (sheet 'Lestaurtinib' of Supplementary Table 1),run:Lestaurtinib_03172_R3,Plate:MR031
  potency estimated from few doses: 687 nM
GAK; compound concentrations:100 nM and 1000 nM (sheet 'Lestaurtinib' of Supplementary Table 1),run:Lestaurtinib_03252_R1,Plate:MR032
  potency estimated from few doses: 707 nM
GAK; compound concentrations:100 nM and 1000 nM (sheet 'Lestaurtinib' of Supplementary Table 1),run:Lestaurtinib_03252_R2,Plate:MR032
  potency estimated from few doses: 29.5 nM
GAK; compound concentrations:100 nM and 1000 nM (sheet 'Lestaurtinib' of Supplementary Table 1),run:Lestaurtinib_03260_R1,Plate:MR033
  potency estimated from few doses: 784 nM
GAK; compound concentrations:100 nM and 1000 nM (sheet 'Lestaurtinib' of Supplementary Table 1),run:Lestaurtinib_03260_R2,Plate:MR033
  potency estimated from few doses: 821 nM
GAK; compound concentrations:100 nM and 1000 nM (sheet 'Lestaurtinib' of Supplementary Table 1),run:Lestaurtinib_03260_R3,Plate:MR033
  potency estimated from few doses: 793 nM
IKBKE
  potency estimated from few doses: 861 nM
